Assay [1] in a line: modulation of C. elegans fzo-1 (AID 1259413).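 Further: fzo-1 mutant C. elegans worms in liquid wells.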 As to conditions: C. elegans fzo-1 modulator screen, mean read-out; stronger effect = higher value.
Assay [2] is described as follows: differential killing of epithelial or mesenchymal cells, primary screen, imaging, PC-3E GFP, TEM4-18 mCherry, co-culture (AID 1345086;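 active means compounds killing one labelled cell type while sparing the other, by normalised counts and ratio limits, not self-fluorescent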;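 on all read-outs here: cells exposed to compound for 72 h before imaging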;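 on red/green cell ratio (normalised): normalised mesenchymal count divided by normalised epithelial count so high means epithelial killing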). The conditions noted are these: imaging cell counts, at 1 µM; for red/green cell ratio (normalised): actives lie on both sides, counts scaled to control wells, 1 = unselective.
A short description of assay [3]: growth inhibition of DIPG glioma cells, dose response, cell-based, SU-DIPG-XIII, MIPE4.0, CellTiter-Glo, qHTS (AID 1347061; cut-off not given, nearly all actives have AC50 up to about 37 µM;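 further: cells exposed to compound for 48 hours before readout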). As to conditions: SU-DIPG-XIII viability, CellTiter-Glo ATP luminescence.
The nature of assay [4]: growth inhibition of DIPG glioma cells, dose response, cell-based, JHH-DIPG-1, MIPE4.0, CellTiter-Glo, qHTS (AID 1347062; cut-off not given, nearly all actives have AC50 up to about 27 µM;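 on AC50: cells exposed to compound for two days before readout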). As to conditions: JHH-DIPG-1 viability, CellTiter-Glo ATP luminescence.
A short description of assay [5]: growth inhibition of DIPG glioma cells, dose response, cell-based, SU-DIPG-IV, MIPE4.0, CellTiter-Glo, qHTS (AID 1347063; cut-off not given, nearly all actives have AC50 up to about 30 µM;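 further: compound exposure lasted 48 hours before the viability readout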). As to conditions: SU-DIPG-IV viability, CellTiter-Glo ATP luminescence.
For assay [6], the system named is Aerobactin synthetase IucA (Klebsiella pneumoniae). The experiment in a line: IucA aerobactin synthetase inhibitors, biochemical, Tocris library, absorbance (AID 1345561).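 Further: 100% = enzyme without compound and 0% = no enzyme.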 The conditions noted are these: purified IucA enzyme assay, absorbance (OD) read-out; stronger effect = lower value;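 tested at 8 µM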.
Assay [7] can be described thus: growth inhibition of DIPG glioma cells, dose response, cell-based, SU-DIPG-XVII, MIPE5.0, CellTiter-Glo, qHTS (AID 1347060; cut-off not given, nearly all actives have AC50 up to about 26 µM;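 on AC50: cells exposed to compound for 48 hours before viability readout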). The conditions noted are these: SU-DIPG-XVII viability, CellTiter-Glo ATP luminescence.
Assay [8] can be described thus: growth inhibition of DIPG glioma cells, dose response, cell-based, SU-DIPG-XIII, MIPE5.0, CellTiter-Glo, qHTS (AID 1347064; cut-off not given, nearly all actives have AC50 up to about 23 µM;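 on AC50: cells exposed to compound for 48 hours before the viability read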). As to conditions: SU-DIPG-XIII viability, CellTiter-Glo ATP luminescence.
[9] abbreviates: measured here: epithelial PC-3E GFP cell survival.
[10] abbreviates: measured here: mesenchymal TEM4-18 mCherry cell survival.

Inconclusive results are not listed. The source made the active and inactive calls. Unless noted, how the calls were made is not given here.

For the molecule `CC(c1cc2ccccc2s1)N(O)C(N)=O` (stereo not given), in assay [1], the mean signal was 255 (inactive). For the same molecule, the red/green cell ratio (normalised) in assay [2] is 0.83 (inactive). The normalised cell number in assay [2] (setting [9]) is 1.22; in assay [2] (setting [10]), 1.01. Besides, the outcome in assay [3], in assay [4] and in assay [5] was inactive.

Consider `CCN1CCC[C@H]1CNC(=O)c1c(O)c(Cl)cc(Cl)c1OC`, for which the mean signal in assay [1] is 227 (inactive). In addition, the remaining activity in assay [6] is 118% (inactive).

Consider `CC(=O)Oc1ccccc1C(=O)Nc1ncc([N+](=O)[O-])s1`, for which, in assay [1], the mean signal is 256 (inactive). For the same molecule, in assay [2], the red/green cell ratio (normalised) is 0.75 (inactive). Besides, the normalised cell number in assay [2] (setting [9]) was 1.31; in assay [2] (setting [10]) it was 0.98. Further, the AC50 is 27 µM (active) in assay [3], 38.2 µM (active) in assay [4] and 34 µM (active) in assay [5].

In the case of `COc1cc(C(=O)NS(=O)(=O)c2ccccc2C)ccc1Cc1cn(C)c2ccc(NC(=O)OC3CCCC3)cc12`, the mean signal in assay [1] was 223 (inactive). Also, the molecule was classed as inactive in assay [7]. In assay [5], the AC50 was 20.9 µM (active).

As to `CC(=O)[C@]1(O)Cc2c(O)c3c(c(O)c2[C@@H](O[C@H]2C[C@H](N)[C@H](O)[C@H](C)O2)C1)C(=O)c1ccccc1C3=O`, in assay [1], the mean signal is 267 (inactive). The AC50 was 0.372 µM (active) in assay [7]; 3.32 µM (active) in assay [3]; 0.526 µM (active) in assay [4]; 0.662 µM (active) in assay [5]; 11.8 µM (active) in assay [8].

Consider `O=C1CC2(CCCC2)CC(=O)N1CCNCC1COc2ccccc2O1` (stereo not given), for which, in assay [1], the mean signal was 200 (inactive). The remaining activity in assay [6] was 96.6% (inactive).

For the molecule `Clc1ccc2nsnc2c1NC1=NCCN1`, the mean signal in assay [1] was 249 (inactive). Also, in assay [6], the remaining activity was 113% (inactive). Moreover, the molecule was classed as inactive in assay [7], in assay [3] and in assay [8].

Turning to `CCOC(=O)[C@H](CCc1ccccc1)N[C@@H](C)C(=O)N1[C@H](C(=O)O)C[C@@H]2CCC[C@@H]21`, the mean signal in assay [1] was 226 (inactive). The red/green cell ratio (normalised) in assay [2] is 0.83 (inactive). The normalised cell number was 1.1 in assay [2] (setting [9]) and 0.91 in assay [2] (setting [10]). Moreover, the AC50 in assay [3] was 8.33 µM (active); in assay [4], 16.6 µM (active); in assay [5] it was 5.9 µM (active). Moreover, the outcome in assay [8] was inactive.

(Values after PubChem BioAssay.)
